Measurements taken from PubChem BioAssay AID623888 (Vanderbilt Specialized Chemistry Center, 2012).

Target: Metabotropic glutamate receptor 3 (Rattus norvegicus) (UniProt P31422)
Experiment: PubChem AID 623888
Settings: HEK/GIRK rat mGlu3, thallium flux fluorescence, Schild, at 3 µM; % glutamate max: glutamate max response with compound, stronger effect = lower value; glutamate EC50 fold shift: stronger effect = higher value

Metabotropic glutamate receptor 3 (Rattus norvegicus), sequence (P31422 whole entry, looked up): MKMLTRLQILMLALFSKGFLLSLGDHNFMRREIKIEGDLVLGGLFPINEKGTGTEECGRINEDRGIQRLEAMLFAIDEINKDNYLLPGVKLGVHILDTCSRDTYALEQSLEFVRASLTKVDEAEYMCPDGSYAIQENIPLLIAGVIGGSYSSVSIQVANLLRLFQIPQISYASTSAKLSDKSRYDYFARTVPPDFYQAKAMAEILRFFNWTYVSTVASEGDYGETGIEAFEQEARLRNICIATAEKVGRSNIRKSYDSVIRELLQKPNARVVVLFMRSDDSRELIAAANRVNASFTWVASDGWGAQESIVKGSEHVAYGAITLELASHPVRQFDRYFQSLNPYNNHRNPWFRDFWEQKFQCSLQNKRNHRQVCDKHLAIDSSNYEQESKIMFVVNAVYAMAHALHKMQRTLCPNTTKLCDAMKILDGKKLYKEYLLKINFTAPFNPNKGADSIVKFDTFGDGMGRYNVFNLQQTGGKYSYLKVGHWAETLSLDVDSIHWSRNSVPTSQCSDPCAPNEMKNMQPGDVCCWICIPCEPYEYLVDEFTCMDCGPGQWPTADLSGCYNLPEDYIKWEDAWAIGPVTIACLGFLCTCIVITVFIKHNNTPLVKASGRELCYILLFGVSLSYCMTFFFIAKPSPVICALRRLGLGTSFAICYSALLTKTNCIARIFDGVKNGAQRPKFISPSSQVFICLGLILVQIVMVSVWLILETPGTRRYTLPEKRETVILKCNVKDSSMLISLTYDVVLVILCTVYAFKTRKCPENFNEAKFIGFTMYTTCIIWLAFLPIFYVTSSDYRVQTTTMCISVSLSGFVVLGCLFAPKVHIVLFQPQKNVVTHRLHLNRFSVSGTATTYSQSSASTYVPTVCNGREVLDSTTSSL

## COc1ccc(C#Cc2ccc(C(=O)N3CCC[C@@H](CO)C3)cc2)cc1
  % glutamate max: 88.9%
  glutamate EC50 fold shift: 1.48
